How the values were obtained:
Test in all cases: DAPPL (digital affinity profiling via proximity ligation, sequencing); 10 mM Tris-HCl pH 7.5, 50 mM NaCl, 1 mM DTT, 4% glycerol, room temperature, 30 min; GST-TFs on glutathione beads, 16-mer random dsDNA library, 0.1% formaldehyde crosslink after washing; high values mean tight binding
FEV = molecular target: T1, FEV (Homo sapiens, UniProt Q99581 1-238); settings: protein: recombinant; tags: N-terminal GST; dsDNA, one strand shown
T1 sequence: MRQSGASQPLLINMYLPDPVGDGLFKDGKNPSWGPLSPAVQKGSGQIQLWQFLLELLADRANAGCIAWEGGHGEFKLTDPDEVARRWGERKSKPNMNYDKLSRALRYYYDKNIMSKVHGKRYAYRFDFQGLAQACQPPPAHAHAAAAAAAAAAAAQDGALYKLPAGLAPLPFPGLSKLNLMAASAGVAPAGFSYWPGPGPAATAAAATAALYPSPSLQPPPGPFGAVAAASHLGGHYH
How it was run: (§1)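 Binding signal is each hexamer's read frequency for a factor divided by its frequency in the tag-only sample. The factors were GST-fused human transcription factors from yeast, captured on glutathione beads, DNA-barcoded and pooled with that sample. Pools were incubated with 200 nmole of a random double-stranded 16-mer DNA library in Tris/NaCl/DTT/glycerol buffer at room temperature for 30 min, then washed, crosslinked with 0.1% formaldehyde, proximity-ligated with BsaI/T4 ligase (1 h, 37 °C), PCR-amplified and sequenced on an Illumina NextSeq500.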

ETV5 = ETV5 (Homo sapiens, UniProt P41161 1-510); settings: protein: recombinant; tags: N-terminal GST; dsDNA, one strand shown
How it was run: as §1

HSF1 = HSF1 (Homo sapiens, UniProt Q00613 1-529); settings: protein: recombinant; tags: N-terminal GST; chain copies: 3; dsDNA, one strand shown
How it was run: as §1

SPIC = molecular target: T2, SPIC (Homo sapiens, UniProt Q8N5J4 1-248); settings: protein: recombinant; tags: N-terminal GST; dsDNA, one strand shown
T2 sequence: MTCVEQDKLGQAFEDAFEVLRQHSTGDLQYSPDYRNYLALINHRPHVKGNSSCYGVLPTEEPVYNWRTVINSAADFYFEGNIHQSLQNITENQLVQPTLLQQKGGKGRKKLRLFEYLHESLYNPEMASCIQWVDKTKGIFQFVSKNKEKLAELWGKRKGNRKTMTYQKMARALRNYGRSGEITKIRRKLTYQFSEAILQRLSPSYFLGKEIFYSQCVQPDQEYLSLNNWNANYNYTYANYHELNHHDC
How it was run: as §1

ELF4 = ELF4 (Homo sapiens, UniProt Q99607 1-663); settings: protein: recombinant; tags: N-terminal GST; dsDNA, one strand shown
How it was run: as §1

ELK4 = molecular target: T3, ELK4 (Homo sapiens, UniProt P28324-2 1-405); settings: protein: recombinant; tags: N-terminal GST; dsDNA, one strand shown
T3 sequence: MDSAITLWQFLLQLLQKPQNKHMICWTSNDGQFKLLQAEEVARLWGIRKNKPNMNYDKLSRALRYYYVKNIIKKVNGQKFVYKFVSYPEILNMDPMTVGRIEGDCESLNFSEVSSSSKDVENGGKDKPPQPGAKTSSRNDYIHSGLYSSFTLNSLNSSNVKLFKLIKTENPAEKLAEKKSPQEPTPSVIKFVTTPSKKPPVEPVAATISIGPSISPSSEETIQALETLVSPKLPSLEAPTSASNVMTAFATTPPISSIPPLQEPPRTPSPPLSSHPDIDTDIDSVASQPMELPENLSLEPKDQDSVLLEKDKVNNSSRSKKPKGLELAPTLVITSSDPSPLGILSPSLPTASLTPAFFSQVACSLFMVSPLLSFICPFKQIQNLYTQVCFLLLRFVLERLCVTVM
How it was run: as §1

ETV2 = molecular target: T4, ETV2 (Homo sapiens, UniProt O00321 1-342); settings: protein: recombinant; tags: N-terminal GST; dsDNA, one strand shown
T4 sequence: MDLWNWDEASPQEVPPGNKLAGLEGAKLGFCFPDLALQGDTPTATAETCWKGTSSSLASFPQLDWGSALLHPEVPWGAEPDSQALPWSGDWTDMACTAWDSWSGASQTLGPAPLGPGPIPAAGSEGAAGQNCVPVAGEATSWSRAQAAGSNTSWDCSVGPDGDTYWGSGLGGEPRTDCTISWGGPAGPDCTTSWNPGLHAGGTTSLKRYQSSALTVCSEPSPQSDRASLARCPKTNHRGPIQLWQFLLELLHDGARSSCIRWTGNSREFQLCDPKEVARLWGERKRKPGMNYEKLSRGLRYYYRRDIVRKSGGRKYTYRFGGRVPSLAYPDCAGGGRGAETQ
How it was run: as §1

ELF3 = molecular target: T5, ELF3 (Homo sapiens, UniProt P78545 1-371); settings: protein: recombinant; tags: N-terminal GST; dsDNA, one strand shown
T5 sequence: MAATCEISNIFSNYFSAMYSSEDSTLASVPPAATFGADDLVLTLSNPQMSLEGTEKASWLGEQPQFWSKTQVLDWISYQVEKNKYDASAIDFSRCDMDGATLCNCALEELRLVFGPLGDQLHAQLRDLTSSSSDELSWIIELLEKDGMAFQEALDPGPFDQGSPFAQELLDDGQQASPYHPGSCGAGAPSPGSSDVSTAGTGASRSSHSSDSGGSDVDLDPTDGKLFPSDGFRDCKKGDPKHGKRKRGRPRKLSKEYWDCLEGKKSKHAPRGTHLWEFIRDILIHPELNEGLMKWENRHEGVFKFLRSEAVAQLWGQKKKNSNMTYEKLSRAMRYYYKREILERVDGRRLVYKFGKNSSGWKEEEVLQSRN
How it was run: as §1

CRX = CRX (Homo sapiens, UniProt O43186 1-299); settings: protein: recombinant; tags: N-terminal GST; dsDNA, one strand shown
How it was run: as §1

ETV1 = ETV1 (Homo sapiens, UniProt P50549 1-477); settings: protein: recombinant; tags: N-terminal GST; dsDNA, one strand shown
How it was run: as §1

ERF = molecular target: T6, ERF (Homo sapiens, UniProt P50548 1-548); settings: protein: recombinant; tags: N-terminal GST; dsDNA, one strand shown
T6 sequence: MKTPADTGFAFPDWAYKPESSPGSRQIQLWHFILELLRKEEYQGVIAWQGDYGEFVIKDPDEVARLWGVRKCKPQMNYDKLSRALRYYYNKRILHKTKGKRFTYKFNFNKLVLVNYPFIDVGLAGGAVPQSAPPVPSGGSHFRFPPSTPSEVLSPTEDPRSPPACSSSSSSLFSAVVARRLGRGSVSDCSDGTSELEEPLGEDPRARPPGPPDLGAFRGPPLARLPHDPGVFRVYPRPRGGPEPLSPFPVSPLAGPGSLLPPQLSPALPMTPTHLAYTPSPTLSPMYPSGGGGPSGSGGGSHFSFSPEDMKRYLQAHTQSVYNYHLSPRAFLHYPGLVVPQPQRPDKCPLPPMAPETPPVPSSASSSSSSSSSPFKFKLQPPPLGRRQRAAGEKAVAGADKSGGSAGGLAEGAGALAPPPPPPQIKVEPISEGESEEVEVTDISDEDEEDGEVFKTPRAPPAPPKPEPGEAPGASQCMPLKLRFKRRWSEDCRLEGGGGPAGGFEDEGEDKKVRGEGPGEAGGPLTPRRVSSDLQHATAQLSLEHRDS
How it was run: as §1

ETV3L = molecular target: T7, ETV3L (Homo sapiens, UniProt Q6ZN32 1-361); settings: protein: recombinant; tags: N-terminal GST; dsDNA, one strand shown
T7 sequence: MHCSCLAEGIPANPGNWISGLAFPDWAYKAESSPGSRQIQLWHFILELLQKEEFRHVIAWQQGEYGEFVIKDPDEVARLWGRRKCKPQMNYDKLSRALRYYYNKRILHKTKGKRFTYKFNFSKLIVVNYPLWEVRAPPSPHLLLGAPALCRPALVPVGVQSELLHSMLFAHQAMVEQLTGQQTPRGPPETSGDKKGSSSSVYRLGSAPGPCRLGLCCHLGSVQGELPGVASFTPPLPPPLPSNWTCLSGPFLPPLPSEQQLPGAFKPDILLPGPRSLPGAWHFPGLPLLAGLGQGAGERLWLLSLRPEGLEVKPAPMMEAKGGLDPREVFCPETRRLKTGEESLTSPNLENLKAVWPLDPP
How it was run: as §1

ETS2 = molecular target: T8, ETS2 (Homo sapiens, UniProt P15036 1-469); settings: protein: recombinant; tags: N-terminal GST; dsDNA, one strand shown
T8 sequence: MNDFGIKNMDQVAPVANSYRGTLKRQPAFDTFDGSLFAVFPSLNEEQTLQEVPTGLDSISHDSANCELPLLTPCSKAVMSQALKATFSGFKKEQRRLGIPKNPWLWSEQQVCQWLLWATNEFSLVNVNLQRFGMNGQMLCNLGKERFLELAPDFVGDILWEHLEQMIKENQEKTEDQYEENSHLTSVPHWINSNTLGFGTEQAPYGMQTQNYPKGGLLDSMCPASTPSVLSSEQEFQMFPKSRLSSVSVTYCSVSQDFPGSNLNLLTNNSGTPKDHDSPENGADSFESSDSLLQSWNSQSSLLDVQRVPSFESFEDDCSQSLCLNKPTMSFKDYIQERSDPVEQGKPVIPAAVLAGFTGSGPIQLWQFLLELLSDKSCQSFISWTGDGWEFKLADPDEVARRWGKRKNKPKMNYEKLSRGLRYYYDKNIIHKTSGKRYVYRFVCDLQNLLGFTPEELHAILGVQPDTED
How it was run: as §1

SPDEF = molecular target: T9, SPDEF (Homo sapiens, UniProt O95238 1-335); settings: protein: recombinant; tags: N-terminal GST; dsDNA, one strand shown
T9 sequence: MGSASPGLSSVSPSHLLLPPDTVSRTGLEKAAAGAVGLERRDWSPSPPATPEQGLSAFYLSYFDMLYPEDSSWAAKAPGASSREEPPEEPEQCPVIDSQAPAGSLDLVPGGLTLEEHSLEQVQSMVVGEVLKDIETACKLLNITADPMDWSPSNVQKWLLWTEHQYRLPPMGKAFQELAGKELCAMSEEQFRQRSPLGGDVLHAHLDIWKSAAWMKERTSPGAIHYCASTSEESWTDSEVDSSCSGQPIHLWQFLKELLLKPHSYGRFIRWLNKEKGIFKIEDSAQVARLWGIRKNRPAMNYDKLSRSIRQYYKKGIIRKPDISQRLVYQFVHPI
How it was run: as §1

ETV7 = molecular target: T10, ETV7 (Homo sapiens, UniProt Q9Y603 1-341); settings: protein: recombinant; tags: N-terminal GST; dsDNA, one strand shown
T10 sequence: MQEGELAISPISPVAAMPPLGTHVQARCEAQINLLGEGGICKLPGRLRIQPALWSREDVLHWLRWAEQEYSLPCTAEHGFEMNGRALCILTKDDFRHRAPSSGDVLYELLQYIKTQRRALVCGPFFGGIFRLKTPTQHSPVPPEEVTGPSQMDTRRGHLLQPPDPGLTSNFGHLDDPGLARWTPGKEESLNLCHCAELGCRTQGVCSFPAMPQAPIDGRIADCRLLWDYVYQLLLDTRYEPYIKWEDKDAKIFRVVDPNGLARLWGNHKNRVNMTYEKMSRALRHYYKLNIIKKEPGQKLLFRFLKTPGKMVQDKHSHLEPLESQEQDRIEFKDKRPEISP
How it was run: as §1

ELF5 = molecular target: T11, ELF5 (Homo sapiens, UniProt Q9UKW6-2 1-255); settings: protein: recombinant; tags: N-terminal GST; dsDNA, one strand shown
T11 sequence: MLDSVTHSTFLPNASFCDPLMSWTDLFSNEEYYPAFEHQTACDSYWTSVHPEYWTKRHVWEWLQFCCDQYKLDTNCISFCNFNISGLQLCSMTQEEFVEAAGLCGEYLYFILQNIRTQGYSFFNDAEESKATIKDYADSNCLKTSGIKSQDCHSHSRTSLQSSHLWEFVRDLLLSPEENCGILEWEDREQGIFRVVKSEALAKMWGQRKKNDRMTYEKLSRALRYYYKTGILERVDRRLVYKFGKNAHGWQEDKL
How it was run: as §1

ETV3 = molecular target: T12, ETV3 (Homo sapiens, UniProt P41162-2 1-143); settings: protein: recombinant; tags: N-terminal GST; dsDNA, one strand shown
T12 sequence: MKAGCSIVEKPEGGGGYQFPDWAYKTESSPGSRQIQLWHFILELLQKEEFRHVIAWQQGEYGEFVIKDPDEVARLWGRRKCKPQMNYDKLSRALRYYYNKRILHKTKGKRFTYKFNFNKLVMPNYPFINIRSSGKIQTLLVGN
How it was run: as §1

ETV6 = ETV6 (Homo sapiens, UniProt P41212 1-452); settings: protein: recombinant; tags: N-terminal GST; dsDNA, one strand shown
How it was run: as §1

Chain of ETV5 (P41161 whole entry): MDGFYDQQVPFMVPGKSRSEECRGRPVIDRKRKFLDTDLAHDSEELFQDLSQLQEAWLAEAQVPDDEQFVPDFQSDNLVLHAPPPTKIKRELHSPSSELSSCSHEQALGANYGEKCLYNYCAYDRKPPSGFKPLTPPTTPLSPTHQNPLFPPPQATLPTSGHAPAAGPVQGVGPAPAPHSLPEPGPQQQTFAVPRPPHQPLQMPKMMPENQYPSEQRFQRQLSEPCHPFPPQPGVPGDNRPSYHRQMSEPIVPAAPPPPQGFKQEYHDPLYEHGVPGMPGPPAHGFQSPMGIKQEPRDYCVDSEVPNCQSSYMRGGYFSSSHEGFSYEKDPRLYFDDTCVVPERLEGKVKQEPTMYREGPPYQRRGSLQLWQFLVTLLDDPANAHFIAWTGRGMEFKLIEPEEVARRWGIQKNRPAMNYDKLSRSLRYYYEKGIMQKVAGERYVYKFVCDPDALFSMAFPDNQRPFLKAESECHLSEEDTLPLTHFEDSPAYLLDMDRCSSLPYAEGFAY
Chain of ETV6 (P41212 whole entry): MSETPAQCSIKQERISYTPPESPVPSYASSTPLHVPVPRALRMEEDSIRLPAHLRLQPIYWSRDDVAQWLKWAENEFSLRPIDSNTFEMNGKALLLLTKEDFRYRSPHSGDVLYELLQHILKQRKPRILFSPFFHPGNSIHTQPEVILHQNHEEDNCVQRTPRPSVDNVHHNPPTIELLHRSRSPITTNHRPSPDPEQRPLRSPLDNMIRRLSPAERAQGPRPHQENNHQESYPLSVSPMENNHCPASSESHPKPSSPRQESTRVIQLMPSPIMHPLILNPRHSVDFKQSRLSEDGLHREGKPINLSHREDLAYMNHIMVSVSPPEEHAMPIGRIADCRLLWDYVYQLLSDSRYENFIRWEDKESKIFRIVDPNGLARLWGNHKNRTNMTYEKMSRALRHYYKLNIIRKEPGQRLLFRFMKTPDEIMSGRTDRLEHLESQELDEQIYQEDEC
Chain of CRX (O43186 whole entry): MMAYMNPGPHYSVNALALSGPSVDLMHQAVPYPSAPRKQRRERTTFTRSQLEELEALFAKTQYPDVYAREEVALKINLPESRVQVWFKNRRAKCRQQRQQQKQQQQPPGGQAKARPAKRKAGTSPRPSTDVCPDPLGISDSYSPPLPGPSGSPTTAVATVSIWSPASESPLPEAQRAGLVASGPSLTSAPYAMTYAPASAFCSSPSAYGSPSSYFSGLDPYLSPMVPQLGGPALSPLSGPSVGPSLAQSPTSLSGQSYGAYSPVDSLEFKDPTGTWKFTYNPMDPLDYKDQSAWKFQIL
Chain of ETV1 (P50549 whole entry): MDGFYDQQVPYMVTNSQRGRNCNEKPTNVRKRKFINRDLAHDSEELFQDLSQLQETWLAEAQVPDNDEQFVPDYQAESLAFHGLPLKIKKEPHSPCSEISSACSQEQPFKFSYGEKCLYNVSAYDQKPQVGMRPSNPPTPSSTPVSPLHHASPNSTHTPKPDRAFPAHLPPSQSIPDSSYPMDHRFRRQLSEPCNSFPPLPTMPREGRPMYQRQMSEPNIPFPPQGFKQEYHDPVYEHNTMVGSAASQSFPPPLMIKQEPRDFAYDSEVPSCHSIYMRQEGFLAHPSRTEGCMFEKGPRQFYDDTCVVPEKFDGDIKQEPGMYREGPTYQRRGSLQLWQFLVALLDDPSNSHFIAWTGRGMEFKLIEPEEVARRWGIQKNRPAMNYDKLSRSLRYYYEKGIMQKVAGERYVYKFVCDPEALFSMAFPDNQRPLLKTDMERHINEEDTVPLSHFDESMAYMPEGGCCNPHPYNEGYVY
Chain of HSF1 (Q00613 whole entry): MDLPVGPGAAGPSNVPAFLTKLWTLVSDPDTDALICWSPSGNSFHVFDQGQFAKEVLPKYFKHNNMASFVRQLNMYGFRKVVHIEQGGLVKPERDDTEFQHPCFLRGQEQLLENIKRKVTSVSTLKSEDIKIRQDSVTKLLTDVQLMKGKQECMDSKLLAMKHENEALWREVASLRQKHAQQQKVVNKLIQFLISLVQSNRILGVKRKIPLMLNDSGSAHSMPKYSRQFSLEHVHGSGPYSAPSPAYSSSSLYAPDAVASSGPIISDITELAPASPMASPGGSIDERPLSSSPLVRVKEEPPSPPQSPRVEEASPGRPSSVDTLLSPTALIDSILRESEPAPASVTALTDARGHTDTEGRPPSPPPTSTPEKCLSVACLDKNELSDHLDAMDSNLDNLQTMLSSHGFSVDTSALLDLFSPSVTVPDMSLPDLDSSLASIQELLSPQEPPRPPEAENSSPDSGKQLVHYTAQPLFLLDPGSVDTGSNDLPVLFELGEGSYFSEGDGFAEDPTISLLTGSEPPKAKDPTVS
Chain of ELF4 (Q99607 whole entry): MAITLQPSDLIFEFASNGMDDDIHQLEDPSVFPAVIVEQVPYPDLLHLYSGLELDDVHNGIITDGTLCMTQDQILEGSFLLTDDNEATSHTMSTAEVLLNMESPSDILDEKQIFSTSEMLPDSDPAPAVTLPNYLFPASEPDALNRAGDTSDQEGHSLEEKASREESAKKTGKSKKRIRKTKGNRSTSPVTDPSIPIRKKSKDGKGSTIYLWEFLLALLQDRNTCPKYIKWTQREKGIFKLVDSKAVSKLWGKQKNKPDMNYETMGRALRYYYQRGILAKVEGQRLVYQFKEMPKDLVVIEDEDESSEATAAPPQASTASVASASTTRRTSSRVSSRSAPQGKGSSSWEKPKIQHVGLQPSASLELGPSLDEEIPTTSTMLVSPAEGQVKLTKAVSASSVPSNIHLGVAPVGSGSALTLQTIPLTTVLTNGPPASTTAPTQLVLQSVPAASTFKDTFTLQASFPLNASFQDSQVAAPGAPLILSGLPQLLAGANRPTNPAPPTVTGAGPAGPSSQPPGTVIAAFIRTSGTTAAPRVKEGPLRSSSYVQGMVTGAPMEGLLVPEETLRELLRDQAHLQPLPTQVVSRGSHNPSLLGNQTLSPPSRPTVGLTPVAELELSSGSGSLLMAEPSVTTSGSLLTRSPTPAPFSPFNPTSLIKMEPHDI

AACGAT
binding signal (FEV): 1.15 fold enrichment (6-mer frequency, TF over GST control)
binding signal (ETV5): 1.22 fold enrichment (6-mer frequency, TF over GST control)
binding signal (HSF1): 1.32 fold enrichment (6-mer frequency, TF over GST control)
binding signal (SPIC): 1.19 fold enrichment (6-mer frequency, TF over GST control)
binding signal (ELF4): 1.17 fold enrichment (6-mer frequency, TF over GST control)
binding signal (ELK4): 1.15 fold enrichment (6-mer frequency, TF over GST control)
binding signal (ETV2): 1.35 fold enrichment (6-mer frequency, TF over GST control)
binding signal (ELF3): 1.08 fold enrichment (6-mer frequency, TF over GST control)
binding signal (CRX): 1.38 fold enrichment (6-mer frequency, TF over GST control)
binding signal (ETV1): 1.19 fold enrichment (6-mer frequency, TF over GST control)
binding signal (ERF): 1.29 fold enrichment (6-mer frequency, TF over GST control)
binding signal (ETV3L): 1.19 fold enrichment (6-mer frequency, TF over GST control)
binding signal (ETS2): 1.22 fold enrichment (6-mer frequency, TF over GST control)
binding signal (SPDEF): 1.14 fold enrichment (6-mer frequency, TF over GST control)
binding signal (ETV7): 1.17 fold enrichment (6-mer frequency, TF over GST control)
binding signal (ELF5): 1.19 fold enrichment (6-mer frequency, TF over GST control)
binding signal (ETV3): 1.24 fold enrichment (6-mer frequency, TF over GST control)
binding signal (ETV6): 1.25 fold enrichment (6-mer frequency, TF over GST control)

— publication PMC7862700, “An all-to-all approach to the identification of sequence-specific readers for epigenetic DNA modifications on cytosine”
